# Measurements taken from ChEMBL document CHEMBL2218924, “A broad activity screen in support of a chemogenomic map for kinase signalling research and drug discovery” (Biochem J, 2013).
# How the values were obtained:
# [1] = biological target: T1, Ephrin type-B receptor 1 (Homo sapiens) (UniProt P54762); settings: at 10 µM
# T1 sequence (whole entry): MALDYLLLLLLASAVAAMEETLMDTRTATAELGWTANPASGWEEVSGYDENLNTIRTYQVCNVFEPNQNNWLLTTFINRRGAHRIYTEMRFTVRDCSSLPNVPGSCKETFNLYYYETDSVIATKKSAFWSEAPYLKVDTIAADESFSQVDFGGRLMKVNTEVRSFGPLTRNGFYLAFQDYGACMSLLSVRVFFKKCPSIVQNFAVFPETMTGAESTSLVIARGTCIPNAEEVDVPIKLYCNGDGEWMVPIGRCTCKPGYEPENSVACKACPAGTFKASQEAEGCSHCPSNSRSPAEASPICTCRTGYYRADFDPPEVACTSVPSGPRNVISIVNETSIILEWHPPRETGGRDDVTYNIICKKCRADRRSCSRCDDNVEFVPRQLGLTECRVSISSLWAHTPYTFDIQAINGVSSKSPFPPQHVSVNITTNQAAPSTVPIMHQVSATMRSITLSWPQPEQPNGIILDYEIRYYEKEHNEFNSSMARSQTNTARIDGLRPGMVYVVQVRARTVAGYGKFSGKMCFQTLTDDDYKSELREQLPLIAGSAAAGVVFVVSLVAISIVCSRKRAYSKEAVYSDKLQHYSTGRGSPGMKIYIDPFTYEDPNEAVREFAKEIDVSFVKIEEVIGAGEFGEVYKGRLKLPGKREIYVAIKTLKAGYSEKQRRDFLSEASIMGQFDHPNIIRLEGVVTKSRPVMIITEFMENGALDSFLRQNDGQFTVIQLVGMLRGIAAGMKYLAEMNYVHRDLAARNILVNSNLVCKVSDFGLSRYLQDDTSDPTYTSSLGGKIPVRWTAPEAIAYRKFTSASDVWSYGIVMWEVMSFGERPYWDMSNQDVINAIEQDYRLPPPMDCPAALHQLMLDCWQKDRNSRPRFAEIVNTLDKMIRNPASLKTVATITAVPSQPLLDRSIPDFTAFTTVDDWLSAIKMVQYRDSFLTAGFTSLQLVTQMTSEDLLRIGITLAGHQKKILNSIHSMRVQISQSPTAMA
# [2] = biological target: T2, Ephrin type-B receptor 2 (Homo sapiens) (UniProt P29323); settings: at 1 µM
# T2 sequence (whole entry): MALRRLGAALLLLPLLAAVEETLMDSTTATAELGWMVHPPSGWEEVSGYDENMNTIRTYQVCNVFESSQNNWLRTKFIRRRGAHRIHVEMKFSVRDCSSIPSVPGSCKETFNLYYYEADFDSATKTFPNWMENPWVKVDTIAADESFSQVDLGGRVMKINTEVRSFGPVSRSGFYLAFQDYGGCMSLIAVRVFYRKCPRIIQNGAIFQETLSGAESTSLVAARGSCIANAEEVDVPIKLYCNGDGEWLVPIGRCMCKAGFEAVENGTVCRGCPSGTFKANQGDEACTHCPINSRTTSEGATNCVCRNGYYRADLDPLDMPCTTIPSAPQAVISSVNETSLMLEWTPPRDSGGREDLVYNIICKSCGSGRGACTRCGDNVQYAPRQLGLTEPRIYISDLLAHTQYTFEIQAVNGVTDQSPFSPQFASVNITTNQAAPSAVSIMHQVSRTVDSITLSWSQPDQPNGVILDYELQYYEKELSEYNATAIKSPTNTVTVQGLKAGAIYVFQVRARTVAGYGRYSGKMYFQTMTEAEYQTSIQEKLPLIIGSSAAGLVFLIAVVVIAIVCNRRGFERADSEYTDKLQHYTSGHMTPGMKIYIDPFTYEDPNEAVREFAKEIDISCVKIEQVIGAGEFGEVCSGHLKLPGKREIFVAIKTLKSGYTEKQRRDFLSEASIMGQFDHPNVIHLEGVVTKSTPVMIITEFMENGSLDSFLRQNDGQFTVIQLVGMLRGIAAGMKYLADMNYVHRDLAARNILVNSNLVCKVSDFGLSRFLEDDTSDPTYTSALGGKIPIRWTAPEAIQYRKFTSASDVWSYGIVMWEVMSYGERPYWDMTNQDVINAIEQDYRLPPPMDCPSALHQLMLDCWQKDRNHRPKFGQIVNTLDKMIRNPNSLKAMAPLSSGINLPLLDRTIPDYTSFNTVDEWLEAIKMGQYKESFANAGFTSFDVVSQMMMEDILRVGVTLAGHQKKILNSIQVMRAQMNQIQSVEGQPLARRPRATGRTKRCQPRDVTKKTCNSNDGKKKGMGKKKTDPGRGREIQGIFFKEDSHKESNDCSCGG
# [3] = biological target: T2, Ephrin type-B receptor 2 (Homo sapiens); settings: at 10 µM
# [4] = biological target: T3, Ephrin type-B receptor 3 (Homo sapiens) (UniProt P54753); settings: at 1 µM
# T3 sequence (whole entry): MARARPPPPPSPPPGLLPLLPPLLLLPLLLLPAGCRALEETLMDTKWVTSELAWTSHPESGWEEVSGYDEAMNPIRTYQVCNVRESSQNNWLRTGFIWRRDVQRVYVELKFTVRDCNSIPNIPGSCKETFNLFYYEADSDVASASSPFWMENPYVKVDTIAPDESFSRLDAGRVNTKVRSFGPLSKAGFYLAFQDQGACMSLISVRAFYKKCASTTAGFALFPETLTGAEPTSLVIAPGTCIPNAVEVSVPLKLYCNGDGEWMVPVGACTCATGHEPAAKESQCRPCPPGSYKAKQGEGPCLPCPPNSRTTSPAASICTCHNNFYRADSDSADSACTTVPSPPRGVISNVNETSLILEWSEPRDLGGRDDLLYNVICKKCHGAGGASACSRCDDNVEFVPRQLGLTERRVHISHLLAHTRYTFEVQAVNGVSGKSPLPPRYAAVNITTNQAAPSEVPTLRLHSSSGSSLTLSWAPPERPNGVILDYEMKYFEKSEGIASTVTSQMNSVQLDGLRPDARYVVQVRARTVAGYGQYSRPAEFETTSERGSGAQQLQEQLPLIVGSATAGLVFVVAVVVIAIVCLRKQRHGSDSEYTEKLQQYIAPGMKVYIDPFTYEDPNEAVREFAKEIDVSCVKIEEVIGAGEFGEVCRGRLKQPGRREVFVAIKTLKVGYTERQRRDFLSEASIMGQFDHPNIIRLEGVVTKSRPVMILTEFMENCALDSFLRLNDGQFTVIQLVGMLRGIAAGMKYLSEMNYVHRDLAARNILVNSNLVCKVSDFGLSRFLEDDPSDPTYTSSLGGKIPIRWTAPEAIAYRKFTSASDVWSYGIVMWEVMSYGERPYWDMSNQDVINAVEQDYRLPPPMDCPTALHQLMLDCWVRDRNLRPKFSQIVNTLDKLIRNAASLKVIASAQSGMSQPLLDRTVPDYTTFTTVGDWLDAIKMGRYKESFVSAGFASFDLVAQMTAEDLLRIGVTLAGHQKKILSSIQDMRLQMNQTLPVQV
# [5] = biological target: T3, Ephrin type-B receptor 3 (Homo sapiens); settings: at 10 µM
# [6] = biological target: T4, Ephrin type-B receptor 4 (Homo sapiens) (UniProt P54760); settings: at 1 µM
# T4 sequence (whole entry): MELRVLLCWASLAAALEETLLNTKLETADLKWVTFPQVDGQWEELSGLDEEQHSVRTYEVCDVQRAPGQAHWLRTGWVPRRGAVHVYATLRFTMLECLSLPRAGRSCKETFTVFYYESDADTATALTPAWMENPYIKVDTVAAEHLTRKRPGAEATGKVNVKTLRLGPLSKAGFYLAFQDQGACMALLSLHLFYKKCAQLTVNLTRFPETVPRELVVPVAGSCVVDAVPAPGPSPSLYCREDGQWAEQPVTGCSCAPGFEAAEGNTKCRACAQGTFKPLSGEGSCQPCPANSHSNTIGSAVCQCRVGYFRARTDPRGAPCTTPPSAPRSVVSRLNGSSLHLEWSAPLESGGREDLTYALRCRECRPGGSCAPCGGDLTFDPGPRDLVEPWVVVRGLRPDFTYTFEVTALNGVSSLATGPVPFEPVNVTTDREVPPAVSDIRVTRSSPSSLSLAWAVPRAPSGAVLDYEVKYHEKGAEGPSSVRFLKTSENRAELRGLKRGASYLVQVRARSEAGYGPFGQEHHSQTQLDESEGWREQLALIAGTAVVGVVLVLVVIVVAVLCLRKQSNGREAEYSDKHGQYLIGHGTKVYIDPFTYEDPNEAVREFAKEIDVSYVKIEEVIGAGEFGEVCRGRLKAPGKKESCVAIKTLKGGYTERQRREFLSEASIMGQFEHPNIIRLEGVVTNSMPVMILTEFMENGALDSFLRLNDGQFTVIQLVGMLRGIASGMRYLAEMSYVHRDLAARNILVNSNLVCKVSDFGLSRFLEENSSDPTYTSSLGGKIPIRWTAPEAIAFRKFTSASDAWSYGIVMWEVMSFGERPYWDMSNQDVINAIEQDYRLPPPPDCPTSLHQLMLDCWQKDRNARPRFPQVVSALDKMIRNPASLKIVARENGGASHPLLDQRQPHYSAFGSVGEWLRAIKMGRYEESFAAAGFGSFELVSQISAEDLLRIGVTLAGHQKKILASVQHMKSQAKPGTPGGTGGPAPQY
# [7] = biological target: T4, Ephrin type-B receptor 4 (Homo sapiens); settings: at 10 µM
# [8] = biological target: Receptor tyrosine-protein kinase erbB-4 (Homo sapiens) (UniProt Q15303); settings: at 1 µM
# Sequence of Receptor tyrosine-protein kinase erbB-4 (Homo sapiens) (Q15303 whole entry): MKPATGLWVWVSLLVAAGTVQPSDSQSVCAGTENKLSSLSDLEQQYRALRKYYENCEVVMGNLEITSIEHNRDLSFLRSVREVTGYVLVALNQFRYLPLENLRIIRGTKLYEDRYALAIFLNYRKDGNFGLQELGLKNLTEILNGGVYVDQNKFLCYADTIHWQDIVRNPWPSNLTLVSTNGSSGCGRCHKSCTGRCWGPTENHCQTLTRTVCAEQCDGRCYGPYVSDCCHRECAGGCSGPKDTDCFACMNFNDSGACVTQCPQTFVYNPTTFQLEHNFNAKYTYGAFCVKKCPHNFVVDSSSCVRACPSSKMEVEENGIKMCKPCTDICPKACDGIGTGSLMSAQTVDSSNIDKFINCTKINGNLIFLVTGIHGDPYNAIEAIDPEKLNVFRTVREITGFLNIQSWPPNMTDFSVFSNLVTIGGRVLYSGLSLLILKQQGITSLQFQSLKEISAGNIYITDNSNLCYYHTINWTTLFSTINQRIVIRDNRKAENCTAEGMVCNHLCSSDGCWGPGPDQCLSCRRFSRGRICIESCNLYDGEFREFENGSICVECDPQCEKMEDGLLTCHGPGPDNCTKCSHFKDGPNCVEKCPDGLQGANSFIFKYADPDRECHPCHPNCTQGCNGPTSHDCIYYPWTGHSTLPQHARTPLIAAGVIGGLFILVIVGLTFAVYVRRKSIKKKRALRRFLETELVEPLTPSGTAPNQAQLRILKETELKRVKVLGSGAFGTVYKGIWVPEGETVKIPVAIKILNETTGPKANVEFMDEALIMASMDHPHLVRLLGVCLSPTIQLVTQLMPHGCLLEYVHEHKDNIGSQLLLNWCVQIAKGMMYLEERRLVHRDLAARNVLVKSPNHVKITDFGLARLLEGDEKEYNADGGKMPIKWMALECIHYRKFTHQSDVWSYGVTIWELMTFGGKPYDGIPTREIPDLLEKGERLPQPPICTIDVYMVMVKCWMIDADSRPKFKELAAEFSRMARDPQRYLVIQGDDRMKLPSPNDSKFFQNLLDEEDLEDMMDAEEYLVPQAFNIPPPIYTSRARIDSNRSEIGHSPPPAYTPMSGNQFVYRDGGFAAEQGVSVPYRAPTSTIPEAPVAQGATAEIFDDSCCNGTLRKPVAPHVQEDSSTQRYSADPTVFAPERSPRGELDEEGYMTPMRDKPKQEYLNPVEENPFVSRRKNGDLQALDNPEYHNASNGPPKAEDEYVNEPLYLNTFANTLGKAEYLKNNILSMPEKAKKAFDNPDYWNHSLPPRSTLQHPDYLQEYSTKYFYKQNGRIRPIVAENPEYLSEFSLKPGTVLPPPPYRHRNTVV
# [9] = biological target: Receptor tyrosine-protein kinase erbB-4 (Homo sapiens) (UniProt Q15303); settings: at 10 µM
# [10] = biological target: Focal adhesion kinase 1 (Homo sapiens) (UniProt Q05397); settings: at 1 µM
# Sequence of Focal adhesion kinase 1 (Homo sapiens) (Q05397 2-1052 limits assumed): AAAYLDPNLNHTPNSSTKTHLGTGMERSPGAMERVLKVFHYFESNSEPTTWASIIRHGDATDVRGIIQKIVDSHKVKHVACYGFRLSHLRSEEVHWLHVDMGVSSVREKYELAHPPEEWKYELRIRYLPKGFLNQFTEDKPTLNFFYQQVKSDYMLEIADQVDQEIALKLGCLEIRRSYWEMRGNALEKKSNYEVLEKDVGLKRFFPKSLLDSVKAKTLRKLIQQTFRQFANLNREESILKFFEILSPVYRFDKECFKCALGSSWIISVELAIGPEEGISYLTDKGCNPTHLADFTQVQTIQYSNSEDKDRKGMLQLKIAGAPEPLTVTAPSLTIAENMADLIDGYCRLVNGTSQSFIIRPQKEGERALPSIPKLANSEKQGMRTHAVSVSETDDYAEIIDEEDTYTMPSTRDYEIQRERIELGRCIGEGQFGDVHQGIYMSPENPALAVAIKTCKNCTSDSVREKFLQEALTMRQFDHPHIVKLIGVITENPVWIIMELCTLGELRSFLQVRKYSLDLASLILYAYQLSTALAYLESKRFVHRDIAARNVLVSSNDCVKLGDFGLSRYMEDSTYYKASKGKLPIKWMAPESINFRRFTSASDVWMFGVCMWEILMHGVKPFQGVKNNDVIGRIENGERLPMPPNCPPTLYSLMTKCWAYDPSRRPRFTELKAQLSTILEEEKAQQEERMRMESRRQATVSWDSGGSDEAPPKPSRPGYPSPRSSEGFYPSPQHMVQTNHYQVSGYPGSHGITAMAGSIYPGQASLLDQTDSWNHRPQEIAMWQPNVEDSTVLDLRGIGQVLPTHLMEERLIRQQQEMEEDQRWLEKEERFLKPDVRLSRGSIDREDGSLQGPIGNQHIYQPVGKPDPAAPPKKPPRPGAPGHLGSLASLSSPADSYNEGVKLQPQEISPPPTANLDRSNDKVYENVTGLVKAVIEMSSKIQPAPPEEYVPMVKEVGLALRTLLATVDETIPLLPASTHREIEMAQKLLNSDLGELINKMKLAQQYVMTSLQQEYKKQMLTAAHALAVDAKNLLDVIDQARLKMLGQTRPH
smiles,measurement,setting,value
CCN(CC)CCCCN1c2ccccc2Oc2ccc(Cl)cc21,residual activity,[1],117%
same,residual activity,[2],122%
same,residual activity,[3],121%
same,residual activity,[4],106% (inactive)
same,residual activity,[5],132%
same,residual activity,[6],109%
same,residual activity,[7],133%
same,residual activity,[8],102%
same,residual activity,[9],95%
same,residual activity,[10],144%
